Laboratory results taken from PubChem BioAssay (NCATS).
“And” between values parts separate entries of the source, which are not always exact repeats. Equal values may be shown once. Records with an inconclusive call do not appear. The source made the active and inactive calls. Unless noted, calls come from the whole dose curve; as a rule, active = well fitted curve in the direction sought with a large enough effect; inconclusive = small, poorly fitted or top-dose-only effect, or another doubt; inactive = no such curve, though single readings can be large; an effect the other way counts as inactive or inconclusive.

Columns and labels:
[1] = biological target: Mitogen-activated protein kinase 10 (Mus musculus) (UniProt Q61831); assay: JNK3 AlphaScreen Assay (AID 530; active = well fitted curve in either direction with a large enough effect, not every such curve was filed as active;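 note: kinase came from lysate of stimulated human HepG2 cells; signal reports phosphorylation of biotinylated GST-cJun 1-79 at Ser73 with 10 µM ATP; % is set by controls: 0 for no effect and ±100 for the full control effect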)
Method in brief: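 Pre-activated (IL-1β/TNFα) JNK3 in HepG2 lysates phosphorylates biotin-GST-cJun(1-79), 10 uM ATP; anti-phospho-cJun(Ser73) AlphaScreen read at room temperature, pH 7.6 Tris buffer. Compounds pre-incubated 15 min as titrations.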

[2] = Cell Viability - N2a (AID 540); details: N2a mouse neuroblastoma cell viability; activity change, negative = cytotoxicity: at 92.2 µM (top of the series);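 note: cells exposed to compound for 40 h at 37 °C; plate controls were DMSO alone for no effect and tamoxifen control for full effect; nearly all actives have a fitted effect of over 45% in size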
Method in brief: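 Luminescent ATP signal (CellTiter-Glo, 20 min at room temperature) served as the viability read-out after N2a cells were treated with compounds for 40 hours at 37 °C. Concentration-response data were fitted to the Hill equation for AC50.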

[3] = Cellular Toxicity (caspase-3) SHSY5Y (AID 657)
Method in brief: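 Luminescent Caspase-Glo 3/7 read-out, 1 hr room temperature, follows 16 hours of compound treatment of SH-SY5Y cells at 37 °C. Normalization: DMSO basal, 10 uM staurosporine as 100%; AC50 values from Hill-equation concentration-response fits.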

[4] = biological target: Cytochrome P450 3A4 (Homo sapiens) (UniProt P08684); assay: qHTS Assay for Inhibitors and Substrates of Cytochrome P450 3A4 (AID 884); note: nearly all actives have a fitted effect of over 50% in size; note: potency is the fitted concentration of half-maximal effect
Method in brief: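 20 nM human CYP3A4 with 25 uM Luciferin-PPXE (at KM) in 200 mM KPO4, preincubated 10 min with compound; NADPH regeneration started a 60 min RT reaction. Luciferin detected by luminescence, normalized to 57 uM ketoconazole as full inhibition.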

[5] = MultiTox-Fluor Cytotoxicity Assay - LYMP1-002 - Dead Cells (AID 960); note: nearly all actives have a fitted effect of over 60% in size
Method in brief: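 LYMP1-002 cells 2500/well; 5 hr 37 C pre-incubation; compound 16 hr 37 C; MultiTox-Fluor reagent 60 min RT; dead-cell fluor Ex/Em 485/520. Norm. to DMSO (0%) vs 15 uM tetraoctylammonium bromide (100%); Hill AC50.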

[6] = Cell Viability - LYMP2-023 (AID 975);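 note: cellular ATP measured by luciferase luminescence as viability proxy; cells exposed to compound for 24 hours at 37 °C; plate controls were DMSO only for no effect and 92 µM tetraoctylammonium bromide control for full effect; nearly all actives have a fitted effect of over 55% in size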
Method in brief: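 2500 cells/well, 5 hr 37 C; cpd 24 hr 37 C; CellTiter-Glo, 30 min RT; luminescence. qHTS conc-response, Hill fit -> AC50. Pos ctrl tetraoctylammonium bromide.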

[7] = biological target: Peroxisome proliferator-activated receptor gamma (Homo sapiens) (UniProt P37231); assay: qHTS assay for small molecule agonists of peroxisome proliferator-activated receptor gamma signaling (AID 588536; active = well fitted curve in the direction sought with a large enough effect in the signal ratio, with a control signal flat, not every such curve was filed as active; the % refers to the signal ratio;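 note: 0% = DMSO basal wells and 100% = rosiglitazone at 2 µM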)
Method in brief: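 PPAR-gamma-UAS-bla HEK293 cells in medium with 1% charcoal/dextran-treated FBS were exposed to compounds for 16 h at 37 C. Beta-lactamase activity was read with CCF4 substrate (405 nm excitation, 460/530 nm emission).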

[8] = biological target: Vitamin D3 receptor (Homo sapiens) (UniProt P11473); assay: qHTS assay for small molecule antagonists of vitamin D receptor signaling (AID 588541; calls by dose curve;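 note: receptor activated by calcitriol during compound treatment; % is set by controls: 0 for no effect and ±100 for the full control effect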)
Method in brief: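 VDR-UAS-bla HEK293T cells in 2% charcoal-stripped FBS were stimulated with 1-alpha,25-dihydroxyvitamin D3 (3 nM final) plus compound for 16 h at 37 C. The beta-lactamase CCF4 readout was normalized to 50 nM agonist and DMSO, and Hill fits gave IC50.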

[9] = biological target: Thyroid hormone receptor beta (Homo sapiens) (UniProt P10828); assay: qHTS assay for small molecule antagonists of thyroid hormone receptor beta signaling (AID 588547; active = well fitted inhibition curve with a large enough effect in the signal ratio, with a control signal flat, not every such curve was filed as active; the % refers to the signal ratio;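 note: cells stimulated with 0.4 nM T3 agonist during compound exposure; % is set by controls: 0 for no effect and ±100 for the full control effect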); details: TR-UAS-bla HEK293, beta-lactamase ratio, antagonist mode, 18 h
Method in brief: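 TR-UAS-bla GripTite HEK293 cells in 2% charcoal/dextran FBS medium; compounds 0.59 nM to 92 uM with T3 at 0.4nM final, 18 h at 37 C. Beta-lactamase read by CCF4 fluorescence (460/530 nm); Hill fits gave IC50 and efficacy.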

[10] = biological target: Voltage-gated inwardly rectifying potassium channel KCNH2 (Homo sapiens) (UniProt Q12809); assay: qHTS Assay for Small Molecule Inhibitors of the Human hERG Channel Activity (AID 588834);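 note: top concentration of the series differs between compounds; % is set by controls: 0 for no effect and ±100 for the full control effect; lower thallium flux fluorescence means stronger hERG block; nearly all actives have a fitted effect of over 50% in size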
Method in brief: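 Kinetic FDSS fluorescence; U2OS + hERG BacMam (~100 virus particles/cell); FluxOR Tl+ flux; ~10 min cpd; AC50 (Hill).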

[11] = qHTS assay for small molecule disruptors of the mitochondrial membrane potential - 1 hr assay (AID 651754; calls by dose curve; note: nearly all actives have a fitted effect of over 35% in size; note: potency is the fitted concentration of half-maximal effect)
Method in brief: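 HepG2, 2,000 cells/well, overnight attachment; cpd or DMSO 1 hr, 37C/5% CO2; Mito-MPS dye 30 min, 37C; fluorescence monomer (490/535) and aggregate (540/590).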

[12] = qHTS assay for small molecule disruptors of the mitochondrial membrane potential - 5 hr assay (AID 651755; calls by dose curve; note: nearly all actives have a fitted effect of over 40% in size; note: potency is the fitted concentration of half-maximal effect)
Method in brief: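 HepG2 cells (2,000/well), attached overnight, exposed to compound 5 hr at 37C, then Mito-MPS dye 30 min. Fluorescence read for monomers (490/535 nm) and aggregates (540/590 nm).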

[13] = biological target: Tumor necrosis factor (Homo sapiens) (UniProt P01375); assay: qHTS assay to identify small molecules that stimulate Tumor Necrosis Factor-alpha (TNF-alpha) secretion (AID 651757; active = well fitted curve in the direction sought with a large enough effect in the signal ratio; the % refers to the signal ratio; note: 0% is about no effect)
Method in brief: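 Read-out is HTRF, a TR-FRET sandwich of cryptate- and XL665-labeled anti-TNF-alpha antibodies detecting cytokine secreted by THP-1 cells. Cells had been incubated with test compounds at 37 C for 17 hrs beforehand.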

[14] = biological target: Nuclear receptor ROR-gamma (Homo sapiens) (UniProt P51449); assay: qHTS assay for small molecule antagonists of the retinoid-related orphan receptor gamma (ROR-gamma) signaling pathway (AID 651802);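 note: CHO cells with doxycycline-induced ROR-gamma expression; luciferase reporter luminescence driven by ROR response element; % is set by controls: 0 for no effect and ±100 for the full control effect; nearly all actives have a fitted effect of over 60% in size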
Method in brief: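 CHO, TET-inducible ROR + RORE-LUC reporter, 1536-well qHTS. Compound pinned, doxycycline added, 16hr 37C/5% CO2. ONE-Glo, 30 min RT, luminescence; signal drop scored as antagonism.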

[15] = qHTS assay for cell viability of HEK293 cells (AID 743288); details: ATP luminescence (CellTiter-Glo), 18 h, hits give low values; note: % is set by controls: 0 for no effect and ±100 for the full control effect; nearly all actives have a fitted effect of over 50% in size
Method in brief: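 Total intracellular ATP, measured with a luciferase-coupled reagent, indicates the number of viable HEK293 cells. Exposure to test chemicals lasts 18 h at 37 C in 1,536-well format at 2,000 cells/well.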

[16] = biological target: Nuclear receptor subfamily 1 group I member 2 (Rattus norvegicus) (UniProt Q9R1A7); assay: qHTS assay for small molecule activators of the rat pregnane X receptor (rPXR) signaling pathway (AID 651751; call rule not given here; note: 0% is about no effect); details: rPXR reporter cells, luciferase (One-Glo), 24 h
[17] = qHTS assay for small molecule activators of the human pregnane X receptor (PXR) signaling pathway (AID 720659; call rule not given here; note: 0% is about no effect)
[18] = Cell Viability - Renal Proximal Tubule (AID 545);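 note: 0% = DMSO only and -100% = 100 µM tamoxifen; nearly all actives have a fitted effect of over 40% in size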
Method in brief: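 Viability taken as intracellular ATP (CellTiter-Glo luminescence) after 40 hr, 37 °C compound treatment of primary proximal tubule cells from rat kidney, 1000 cells/well; Hill-equation fits of qHTS concentration-response data gave AC50.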

[19] = Cell Viability - LYMP1-002 - Assay at 24 hr (AID 993); note: % is set by controls: 0 for no effect and ±100 for the full control effect
Method in brief: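 Cells plated 2500/well, 5 hr 37 C; compounds added, 24 hr 37 C; CellTiter-Glo added, 30 min RT; luminescence read. Tetraoctylammonium bromide positive control. Hill-equation AC50.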

[20] = qHTS assay for small molecule agonists of the antioxidant response element (ARE) signaling pathway measured by Nrf2-dependant transcriptional activity - cell viability counter screen (AID 720653; active = well fitted curve in the direction sought with a large enough effect in the repeat runs; an effect the other way counts as inactive or inconclusive; note: % is set by controls: 0 for no effect and ±100 for the full control effect); details: ARE-bla HepG2 viability, CellTiter-Glo ATP luminescence, 16 h; hits give low values
Method in brief: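 ARE-bla HepG2 cells treated with compounds for 16 h at 37C; this counter screen measures viability as intracellular ATP by CellTiter-Glo luminescence after 30 min at room temperature.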

Nuclear receptor ROR-gamma (Homo sapiens), sequence (P51449 whole entry, looked up): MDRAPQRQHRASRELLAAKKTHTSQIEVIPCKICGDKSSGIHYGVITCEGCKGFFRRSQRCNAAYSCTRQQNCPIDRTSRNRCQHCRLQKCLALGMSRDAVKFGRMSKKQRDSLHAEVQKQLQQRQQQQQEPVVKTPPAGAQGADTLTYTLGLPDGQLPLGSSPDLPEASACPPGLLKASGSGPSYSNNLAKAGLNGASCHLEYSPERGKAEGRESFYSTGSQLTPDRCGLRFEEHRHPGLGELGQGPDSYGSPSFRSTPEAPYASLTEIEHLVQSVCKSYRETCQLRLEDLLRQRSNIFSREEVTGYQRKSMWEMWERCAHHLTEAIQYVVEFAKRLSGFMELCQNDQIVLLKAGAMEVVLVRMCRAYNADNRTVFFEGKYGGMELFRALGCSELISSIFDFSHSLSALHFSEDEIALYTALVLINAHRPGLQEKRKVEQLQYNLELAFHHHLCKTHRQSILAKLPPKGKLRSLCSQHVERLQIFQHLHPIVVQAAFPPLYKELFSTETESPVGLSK
Tumor necrosis factor (Homo sapiens), sequence (P01375 whole entry, looked up): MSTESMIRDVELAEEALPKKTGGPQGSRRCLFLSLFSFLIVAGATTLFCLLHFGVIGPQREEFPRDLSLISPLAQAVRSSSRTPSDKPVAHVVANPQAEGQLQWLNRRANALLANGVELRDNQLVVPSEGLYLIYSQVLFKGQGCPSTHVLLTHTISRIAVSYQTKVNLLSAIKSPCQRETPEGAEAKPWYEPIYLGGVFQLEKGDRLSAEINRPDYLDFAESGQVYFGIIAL
Nuclear receptor subfamily 1 group I member 2 (Rattus norvegicus), sequence (Q9R1A7 whole entry, looked up): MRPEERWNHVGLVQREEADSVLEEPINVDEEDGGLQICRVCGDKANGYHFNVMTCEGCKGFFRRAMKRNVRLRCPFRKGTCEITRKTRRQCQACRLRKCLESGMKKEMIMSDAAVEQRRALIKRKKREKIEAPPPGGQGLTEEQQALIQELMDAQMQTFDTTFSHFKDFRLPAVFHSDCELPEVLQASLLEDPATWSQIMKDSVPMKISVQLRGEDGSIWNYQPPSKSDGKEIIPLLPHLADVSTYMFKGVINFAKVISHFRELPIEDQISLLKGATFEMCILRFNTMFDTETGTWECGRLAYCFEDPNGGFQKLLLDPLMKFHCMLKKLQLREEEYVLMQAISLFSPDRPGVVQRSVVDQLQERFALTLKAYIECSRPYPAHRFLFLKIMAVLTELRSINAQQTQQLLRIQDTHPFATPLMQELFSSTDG
Voltage-gated inwardly rectifying potassium channel KCNH2 (Homo sapiens), sequence (Q12809 whole entry, looked up): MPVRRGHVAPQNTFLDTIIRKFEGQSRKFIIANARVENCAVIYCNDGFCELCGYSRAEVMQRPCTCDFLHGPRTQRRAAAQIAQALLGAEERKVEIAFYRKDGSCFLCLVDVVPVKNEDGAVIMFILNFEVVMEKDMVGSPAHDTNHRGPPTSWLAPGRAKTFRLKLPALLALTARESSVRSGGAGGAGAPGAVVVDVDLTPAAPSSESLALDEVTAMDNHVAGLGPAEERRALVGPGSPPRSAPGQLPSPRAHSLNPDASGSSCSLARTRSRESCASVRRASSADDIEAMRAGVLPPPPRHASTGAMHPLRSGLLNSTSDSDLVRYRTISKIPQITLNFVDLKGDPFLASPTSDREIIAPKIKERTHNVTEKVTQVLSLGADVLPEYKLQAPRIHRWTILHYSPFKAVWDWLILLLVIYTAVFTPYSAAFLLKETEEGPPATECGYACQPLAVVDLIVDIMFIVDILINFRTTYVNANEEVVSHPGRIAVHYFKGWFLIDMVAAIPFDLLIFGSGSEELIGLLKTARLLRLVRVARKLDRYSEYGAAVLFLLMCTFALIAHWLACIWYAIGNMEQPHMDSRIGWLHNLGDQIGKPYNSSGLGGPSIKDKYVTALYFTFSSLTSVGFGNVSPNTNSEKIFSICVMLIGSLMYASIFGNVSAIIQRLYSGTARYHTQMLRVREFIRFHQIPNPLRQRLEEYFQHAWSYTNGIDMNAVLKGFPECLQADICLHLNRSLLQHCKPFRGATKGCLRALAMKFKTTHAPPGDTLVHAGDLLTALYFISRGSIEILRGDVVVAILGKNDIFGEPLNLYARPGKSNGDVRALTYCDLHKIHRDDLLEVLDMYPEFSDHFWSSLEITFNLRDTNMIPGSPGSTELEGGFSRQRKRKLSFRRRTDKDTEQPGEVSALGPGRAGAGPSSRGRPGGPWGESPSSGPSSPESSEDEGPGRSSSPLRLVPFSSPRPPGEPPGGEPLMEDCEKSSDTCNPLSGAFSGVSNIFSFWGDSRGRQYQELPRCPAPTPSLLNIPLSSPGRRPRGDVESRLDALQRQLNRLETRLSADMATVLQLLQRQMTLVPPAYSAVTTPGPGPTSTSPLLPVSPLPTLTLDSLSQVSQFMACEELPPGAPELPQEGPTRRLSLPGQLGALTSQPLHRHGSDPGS
Thyroid hormone receptor beta (Homo sapiens), sequence (P10828 whole entry, looked up): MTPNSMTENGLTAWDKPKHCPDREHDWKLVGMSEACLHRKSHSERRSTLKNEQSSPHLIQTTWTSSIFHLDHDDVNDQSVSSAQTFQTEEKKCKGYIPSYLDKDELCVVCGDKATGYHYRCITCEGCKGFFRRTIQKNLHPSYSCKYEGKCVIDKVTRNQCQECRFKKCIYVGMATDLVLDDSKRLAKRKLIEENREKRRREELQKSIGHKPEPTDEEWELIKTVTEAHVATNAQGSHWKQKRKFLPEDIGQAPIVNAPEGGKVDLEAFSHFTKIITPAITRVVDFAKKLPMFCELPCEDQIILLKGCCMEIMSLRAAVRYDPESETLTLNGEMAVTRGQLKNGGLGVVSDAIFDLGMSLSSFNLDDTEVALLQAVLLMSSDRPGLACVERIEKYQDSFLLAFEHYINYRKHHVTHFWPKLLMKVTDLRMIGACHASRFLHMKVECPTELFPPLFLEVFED
Vitamin D3 receptor (Homo sapiens), sequence (P11473 whole entry, looked up): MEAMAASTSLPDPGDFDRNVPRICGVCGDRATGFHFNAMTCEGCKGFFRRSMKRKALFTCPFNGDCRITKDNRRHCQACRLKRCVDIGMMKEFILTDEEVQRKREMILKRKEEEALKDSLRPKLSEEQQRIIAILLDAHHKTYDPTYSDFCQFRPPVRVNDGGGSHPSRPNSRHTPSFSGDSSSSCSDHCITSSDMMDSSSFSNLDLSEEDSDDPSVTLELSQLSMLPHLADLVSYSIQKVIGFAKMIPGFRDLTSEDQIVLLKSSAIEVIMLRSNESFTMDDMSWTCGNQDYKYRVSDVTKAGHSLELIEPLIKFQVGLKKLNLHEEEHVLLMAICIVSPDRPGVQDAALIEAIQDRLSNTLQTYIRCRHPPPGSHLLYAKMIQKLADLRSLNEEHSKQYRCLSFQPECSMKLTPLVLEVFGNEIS
Cytochrome P450 3A4 (Homo sapiens), sequence (P08684 whole entry, looked up): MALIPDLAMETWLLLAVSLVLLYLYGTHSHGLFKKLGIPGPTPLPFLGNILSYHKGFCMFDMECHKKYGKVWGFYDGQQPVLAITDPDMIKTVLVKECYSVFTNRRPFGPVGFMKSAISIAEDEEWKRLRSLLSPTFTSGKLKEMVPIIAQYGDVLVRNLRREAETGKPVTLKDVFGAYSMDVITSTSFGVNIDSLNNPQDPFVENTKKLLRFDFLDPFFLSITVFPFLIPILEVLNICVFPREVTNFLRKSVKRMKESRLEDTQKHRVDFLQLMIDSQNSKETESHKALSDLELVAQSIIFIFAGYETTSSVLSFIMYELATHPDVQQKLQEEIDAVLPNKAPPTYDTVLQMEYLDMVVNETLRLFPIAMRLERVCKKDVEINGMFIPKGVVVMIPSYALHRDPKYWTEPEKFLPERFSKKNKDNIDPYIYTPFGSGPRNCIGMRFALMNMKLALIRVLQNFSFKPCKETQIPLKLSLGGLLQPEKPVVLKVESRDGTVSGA
Peroxisome proliferator-activated receptor gamma (Homo sapiens), sequence (P37231 whole entry, looked up): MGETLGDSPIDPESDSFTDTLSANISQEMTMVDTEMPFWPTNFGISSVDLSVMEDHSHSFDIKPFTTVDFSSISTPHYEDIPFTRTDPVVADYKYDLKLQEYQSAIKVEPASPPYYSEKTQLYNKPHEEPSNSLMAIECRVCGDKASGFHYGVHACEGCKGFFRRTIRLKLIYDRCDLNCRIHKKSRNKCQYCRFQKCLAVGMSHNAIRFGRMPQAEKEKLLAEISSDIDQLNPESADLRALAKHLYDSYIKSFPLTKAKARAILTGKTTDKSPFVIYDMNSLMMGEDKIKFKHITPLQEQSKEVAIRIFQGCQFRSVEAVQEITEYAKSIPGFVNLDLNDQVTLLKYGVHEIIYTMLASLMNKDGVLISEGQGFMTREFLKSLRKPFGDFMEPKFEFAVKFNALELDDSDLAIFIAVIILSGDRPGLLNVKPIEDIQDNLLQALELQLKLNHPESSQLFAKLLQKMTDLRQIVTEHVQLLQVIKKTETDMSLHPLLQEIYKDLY

CC(C)[C@]12CC(=O)[C@H](C)[C@H]1C2
inactive: Potency [1] | Potency [2] | outcome [3] | Potency [4] | Potency [5] | Potency [6] | outcome [7] | outcome [8] | activity change % (negative = inhibition) [9] -3.76% and 6.48% | Potency [10] | Potency [11] | Potency [12] | outcome [13] | Potency [14] | max response [15] 18.6% and -3.71% | max response [16] 2.33% and 6.9% | outcome [17]

N#CCCCCC#N
inactive: Potency [1] | Potency [2] | outcome [18] | outcome [3] | Potency [4] | Potency [5] | Potency [6] | Potency [19] | outcome [7] | outcome [8] | activity change % (negative = inhibition) [9] -18.7% | Potency [10] | Potency [11] | Potency [12] | outcome [13] | Potency [14] | max response [20] 5.3% | max response [15] -18.9% | max response [16] 9.56% | outcome [17]

COc1ccccc1N
inactive: Potency [1] | Potency [2] | outcome [3] | Potency [4] | Potency [5] | Potency [6] | Potency [19] | outcome [7] | Potency [10] | Potency [11] | Potency [12] | outcome [13] | Potency [14] | max response [20] 6.75% | max response [15] -0.892% | max response [16] 20.9% | outcome [17]

c1ccc(OCC2CO2)cc1 (stereo unspecified)
inactive: Potency [1] | Potency [2] | outcome [18] | outcome [3] | Potency [4] | Potency [5] | Potency [6] | Potency [19] | outcome [7] | outcome [8] | activity change % (negative = inhibition) [9] 6.77% | Potency [10] | Potency [11] | Potency [12] | outcome [13] | Potency [14] | max response [20] 0.104% | max response [15] 5.64% | max response [16] -1.75% | outcome [17]

OCCBr
inactive: Potency [1] | Potency [2] | outcome [3] | Potency [4] | Potency [5] | Potency [6] | Potency [19] | outcome [7] | outcome [8] | Potency [10] | Potency [11] | Potency [12] | outcome [13] | Potency [14] | max response [20] 1.65% | max response [15] 5.14% | max response [16] -0.978% | outcome [17]

CC[N+](=O)[O-]
inactive: Potency [1] | Potency [2] | outcome [18] | outcome [3] | Potency [4] | Potency [5] | Potency [6] | Potency [19] | outcome [7] | outcome [8] | activity change % (negative = inhibition) [9] -0.712% | Potency [10] | Potency [11] | Potency [12] | outcome [13] | Potency [14] | max response [15] 0.073% | max response [16] -6.68% | outcome [17]

OCC(Cl)CCl (stereo unspecified)
inactive: Potency [1] | Potency [2] | outcome [18] | outcome [3] | Potency [4] | Potency [5] | Potency [6] | Potency [19] | outcome [7] | outcome [8] | activity change % (negative = inhibition) [9] -13.6% | Potency [10] | Potency [11] | Potency [12] | outcome [13] | Potency [14] | max response [20] -10.2% | max response [15] -6.78% | max response [16] 2.56% | outcome [17]

COC(=O)Nc1cccc(OC(=O)Nc2cccc(C)c2)c1
inactive: Potency [1] | Potency [2] | outcome [3] | Potency [5] | Potency [6] | outcome [7] | activity change % (negative = inhibition) [9] -5.68% | Potency [10] | outcome [13] | Potency [14] | max response [20] -11.1% | max response [15] -7.47%
active: Potency [4] 25.1 µM | Potency [11] 42.2 µM | Potency [12] 42.2 µM

C=CC(=O)OCC(CC)CCCC (stereo unspecified)
inactive: Potency [1] | Potency [2] | Potency [4] | Potency [5] | Potency [6] | Potency [19] | outcome [7] | outcome [8] | activity change % (negative = inhibition) [9] -10.5% and 4.22% | Potency [10] | Potency [11] | Potency [12] | outcome [13] | Potency [14] | max response [20] -8.13% and 5.16% | max response [15] 1.71% and -12.5% | max response [16] -2.19% and -0.52% | outcome [17]

Nc1ccc(-c2ccccc2)cc1
active: Potency [4] 12.6 µM
inactive: Potency [1] | Potency [2] | outcome [18] | outcome [3] | Potency [5] | Potency [6] | Potency [19] | outcome [8] | activity change % (negative = inhibition) [9] -2.45% | Potency [10] | outcome [13] | Potency [14] | max response [20] 5.56% | max response [15] -6.92% | outcome [17]

Clc1cc(Cl)c(Cl)c(Cl)c1
inactive: Potency [1] | Potency [2] | outcome [18] | outcome [3] | Potency [4] | Potency [5] | Potency [6] | Potency [19] | outcome [7] | outcome [8] | activity change % (negative = inhibition) [9] -16.6% | Potency [10] | Potency [11] | Potency [12] | outcome [13] | max response [15] -14.6% | max response [16] -2.54% | outcome [17]

CN(C)C(=O)Nc1cccc(C(F)(F)F)c1
inactive: Potency [1] | Potency [2] | outcome [18] | Potency [4] | Potency [5] | Potency [6] | Potency [19] | outcome [7] | outcome [8] | activity change % (negative = inhibition) [9] -7.4% and -5.84% | Potency [10] | Potency [11] | Potency [12] | outcome [13] | Potency [14] | max response [20] -4.03% and 2.07% | max response [15] 3% and -3.2% | max response [16] 16.9% and 5.91% | outcome [17]

Nc1ccc(Cl)c(Cl)c1
inactive: Potency [1] | Potency [2] | outcome [18] | outcome [3] | Potency [5] | Potency [6] | Potency [19] | outcome [7] | outcome [8] | activity change % (negative = inhibition) [9] 2.33% | Potency [10] | Potency [11] | Potency [12] | outcome [13] | Potency [14] | max response [20] -17.9% | max response [15] -1.26% | max response [16] 0.573% | outcome [17]
